Pf Dd2 growth – inhibitors of Plasmodium falciparum Dd2 growth. P. falciparum Dd2 growth, SYBR Green, 72 h. Potency, µM (doses to about 28.9 µM), usual class: inhibitors. 4.3% of 120,000 active. AID 1347417; active = well fitted inhibition curve with a large enough effect; note: nearly all actives have a fitted effect of over 65% in size
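Infected erythrocytes (Dd2, 0.3% parasitemia, 2.5% hematocrit final) are added to compound in RPMI-1640/Albumax II medium, grown 72 h at 37C in low oxygen, then lysed with saponin/Triton-X containing SYBR Green and read by fluorescence.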
Each line names hits and unclear results; the compound was inactive in the other large screens. Only a selection was taken, and hits are over-represented in it overall.

CC(C)OCCCN1C(=O)c2[nH]nc(-c3ccccc3O)c2C1c1cccc(OCc2ccccc2)c1 (stereo not given)	Pf Dd2 growth 5.6µM
O=C(Cn1cccc1-c1nc(-c2ccccc2)no1)NCCc1ccc(Cl)cc1	none
Cc1cc(F)ccc1OC1(C(=O)O)CCN(c2ncnc3nc[nH]c23)CC1	none
COCc1cc(C[C@@H]2C[C@H](NCC3CC3)C2(C)C)no1	none
O=C(CCC[C@@H]1[C@H]2CCCN3CCC[C@@H](CN1Cc1cccnc1)[C@@H]23)N1CCN(C2CCCC2)CC1	none
CNC(=O)[C@@H]1C[C@@H](O)CN1C1CCN(C(=O)c2cccc(OC)c2)CC1	none
CCOCC(=O)N1C[C@@H](Oc2ccccc2)C[C@H]1C(=O)N1CCCC1	none
COc1cccc(-c2ccccc2NC(=O)C2CCN(Cc3ccccc3F)CC2)c1	none
Cc1ccc(NC(=O)NCC2CCOCC2)c(C)c1	none
O=C(c1cccnc1CCC1COc2ccccc2O1)N1CCCC1 (stereo not given)	none
O=[S+]([O-])(c1cccc(C(F)(F)F)c1)N1CC(Oc2ccc(F)c(F)c2)C1	none
Cc1noc(C)c1CC(=O)N1CC(=O)N(C2CCCCC2)CC(OCc2ccccc2)C1 (stereo not given)	none
Cn1cccc1CN1CCC(C2CCN(S(C)(=O)=O)CC2)C1 (stereo not given)	none
c1csc(CN2CCC(Oc3ccccc3-c3nc(-c4cnccn4)no3)C2)c1 (stereo not given)	Pf Dd2 growth 5.6µM
Cc1ccn2c(Nc3ccc4c(c3)OCCO4)c(-c3ccccc3O)nc2c1	Pf Dd2 growth 11µM
COc1ccccc1C(=O)N1CCC(c2nnc3n2C(C(=O)O)CC3)CC1 (stereo not given)	none
CCCCc1nn(CC(=O)N2CCNC(=O)C2)c(=O)n1CCc1ccccc1	none
F[C@@H]1CN(Cc2ccc(C(F)(F)F)cc2)C[C@@H]1OCc1nc2ccccc2[nH]1	none
COC(=O)[C@@H](C)NC(=O)[C@H]1CN(S(=O)(=O)c2ccccc2)CCN1C(=O)N1CCOCC1	none
Cc1nn2c(c1-c1cccnc1N1CCOCC1)N(CC1CC1)CCC2	none
COc1cccc(C(=O)N2CCC3(CC2)N=C(c2ccc(Br)cc2)NO3)c1	Pf Dd2 growth 7.94µM
CC1Oc2ccc(NC(=O)c3cccs3)cc2CN(Cc2ccccc2)C1=O (stereo not given)	none
Cc1cccc(C)c1NC(=O)Cn1cc(C(=O)c2ccco2)c2ccccc21	none
O=C(COc1ccccc1)N1CCC(N2CC3CC(C2)[C@H]2CCCC(=O)N2C3)CC1 (stereo not given in full)	none
COCc1cc(C[C@@H]2C[C@H](NC(=O)CC(C)(C)C)C2(C)C)no1	none
O=C1c2[nH]nc(-c3ccccc3O)c2C(c2cccc(OCc3ccccc3)c2)N1CCCO (stereo not given)	Pf Dd2 growth 11µM
CC1(c2ccccc2)N(Cc2cccnc2)C(=O)OC12CCN(C(=O)c1ccc(Oc3ccccc3)cc1)CC2 (stereo not given)	Pf Dd2 growth 6.3µM
Cc1ccc(NC(=O)C2CCCN(S(=O)(=O)c3cccc4nsnc34)C2)c(C)c1 (stereo not given)	none
CC(C)Oc1cccc2c1c(NC(=O)c1ccn(C)n1)nn2Cc1ccccc1	Pf Dd2 growth 8.9µM
CCOC(=O)c1cnc2c(ccc3ccccc32)c1Nc1ccccc1O	Pf Dd2 growth 11µM
COc1ccc(CN2Cc3cc(NC(=O)Cc4ccc(F)cc4)ccc3OCC2=O)c(OC)c1	none
CC1(C(=O)Nc2ccccc2)CN(Cc2ccccc2)Cc2ccc(N3CCOCC3)nc21 (stereo not given)	none
COCC(=O)N1CCC(C(=O)NCc2cc(-c3cccc(F)c3)no2)CC1	none
COc1cccc(CN2C(=O)C3(SCC(=O)N3c3cc(C)cc(C)c3)c3ccccc32)c1 (stereo not given)	none
CCc1ccc(S(=O)(=O)c2nnn3c2nc(N2CCC(C)CC2)c2cc(Cl)ccc23)cc1	none
COc1ccc(NC(=O)c2cnc3c(c2)N(C(=O)Cc2ccc(O)cc2)CCC3)cn1	none
O=C(Nc1ccccc1)c1ccc(-c2cccc3c2CCNC3)o1	Pf Dd2 growth 11µM
CCN(CC)Cc1ccc2c(c1)CNCCO2	none
CN1C(=O)C2(CCN(C(=O)CCc3ccccc3)C2)c2ccccc21 (stereo not given)	none
Cc1[nH]c2c(F)cccc2c1CC(=O)N(C)Cc1ccc2nsnc2c1	none
Cc1ccc(N2CCC(N[C@@H]3CC[C@@H](N)C3)CC2)cc1Cl	Pf Dd2 growth 13µM
CCOc1ccc(CN2CC[C@@](C)(O)[C@H](N3CCCC3)C2)cc1OC	none
O=C1CCCN1CCCn1ccnc1-c1cc2n(n1)CCCNC2	none
COc1ccccc1CC(=O)N1CCC(C2CCN(S(C)(=O)=O)CC2)C1 (stereo not given)	none
CCc1nc(NC(=O)C2c3ccccc3C(=O)N(CCOC)C23CCCC3)sc1C (stereo not given)	Pf Dd2 growth 2µM
O=C(Cc1ccc(F)cc1)N1CCC(c2nn(-c3ccc(Cl)cc3)c(=O)[nH]2)CC1	none
COc1ccccc1NS(=O)(=O)c1cc2c(cc1Cl)NC(=O)CO2	Pf Dd2 growth 8.9µM
Cn1nccc1C(=O)N1CCC2(CC1)OC(=O)N(Cc1ccccc1C#N)C2(C)c1ccccc1 (stereo not given)	Pf Dd2 growth 10µM
COc1ccc(CNC(=O)Cn2c(C)cc3nc4n(c(=O)c32)CCC4)cc1	none
CN1C(=O)C2(CCN(C(=O)CCC3CCCC3)CC2)c2ccccc21	Pf Dd2 growth 5.6µM
CC(=O)N1CCC(NC2(Cc3cc(CN(C)C)on3)COC2)CC1	none
Cc1nn2c(c1-c1ccccc1-c1ccccc1)N(Cc1ccc(OCC(=O)O)cc1)CCC2	none
CC(=O)Nc1ccc(CN2CC3(C2)C(=O)N(Cc2ccc(C)o2)C(=O)[C@@H]2C[C@@H](O)CN23)cc1	none
COc1ccccc1C(=O)NC1CCCc2c1[nH]c1ccccc21 (stereo not given)	none
COc1ccc(Nc2nc3c(S(=O)(=O)c4ccccc4)nnn3c3ccc(Cl)cc23)cc1OC	none
Cc1cc(Cl)ccc1S(=O)(=O)N1CC(c2nc(-c3ccncc3)no2)C1	none
c1ccc2[nH]c(C3CCC(Cn4cc(-c5cncnc5)nn4)CC3)nc2c1 (stereo not given)	none
C[S+](=O)([O-])N1CC2ON=C(C(=O)N3CCOCC3)C2C1 (stereo not given)	none
O=C(NCC1CCOCC1)c1cnc2n[nH]c(-c3ccccc3)c2n1	none
Cc1cc2nc(CO[C@H]3CN(Cc4ccc(C(=O)O)cc4)C[C@H]3F)[nH]c2cc1C	none
Cc1noc([C@H]2CCN(C(=O)Nc3ccccc3F)C[C@H]2NC(=O)C2CC2)n1	none
Clc1ccc2nc(-c3ccc(N4CCOCC4)cc3)c(Nc3ccccc3)n2c1	none
Cc1nc2ncccn2c1C(=O)N1C[C@H]2C(=O)NC[C@@]2(C(=O)O)C1	none
CN(Cc1ccon1)C(=O)c1ccc2c(c1)[nH]c(=O)n2C1CCC(O)CC1 (stereo not given)	none
COc1ccc(NC(=O)CSc2nc3c([nH]c4ccccc43)c(=O)n2C)cc1	none
COCCN1CCCC2(CCN(C(=O)c3ccc(F)c(Cl)c3)C2)C1=O (stereo not given)	none
Cc1ccc(N2CCC(NS(=O)(=O)c3cn(C)c(C)n3)C2=O)cc1C (stereo not given)	none
COC(=O)c1ccc2nc(CO[C@H]3CN(Cc4ccc5c(c4)OCO5)C[C@H]3F)[nH]c2c1	Pf Dd2 growth 8.9µM
CCN(CC)C(=O)c1ccccc1NC(=O)c1cccc(S(=O)(=O)N2CCC(C)CC2)c1	none
